# Counter-ions that a name gives are not always drawn. ± gives the standard deviation of the averaged measurements. In all, about 1,100 compounds were measured (“day of extracellular matrix detachment from plate”: median about 16, lowest 2% from about 10 on). The sample holds the lowest values, similar compounds and a random draw of the others, so the mix is not that of the screen.
# Test system: RDEB dermal fibroblasts EB71
# Assay: day of extracellular matrix detachment from plate (days); higher = delayed detachment (less fibrotic matrix)
# Conditions: compound concentration: 10 uM
row,SMILES,day of extracellular matrix detachment from plate
1,O=C(O[C@H]1C[C@H]2CC[C@@H](C1)[N+]21CCCC1)C(O)(c1ccccc1)c1ccccc1 [Trospium chloride],12
2,Cc1ccc(-c2nc3ccc(C)cn3c2CC(=O)N(C)C)cc1 [Zolpidem],17.7 ± 1.1
3,Cc1cccc(Cc2c[nH]cn2)c1C [Detomidine HCl],14.7 ± 7.4
4,C=CCN1CC[C@]23c4c5ccc(O)c4O[C@H]2C(=O)CC[C@@]3(O)[C@H]1C5 [Naloxone HCl],17.7 ± 3.5
5,N[C@@H]1C[C@H]1c1ccccc1 [Tranylcypromine (2-PCPA) HCl],13
6,Cc1cccc([C@H](C)c2c[nH]cn2)c1C [Dexmedetomidine],18
7,C=C1CC[C@@]2(O)[C@H]3Cc4ccc(O)c5c4[C@@]2(CCN3CC2CC2)[C@H]1O5 [Nalmefene HCl],13
8,O=C(O[C@H]1C[N+]2(CCCOc3ccccc3)CCC1CC2)C(O)(c1cccs1)c1cccs1 [Aclidinium Bromide],16.7 ± 2.3
9,Cc1cccc([C@H](C)c2c[nH]cn2)c1C [Dexmedetomidine HCl (Precedex)],10 ± 1.7
10,Cc1cccc(C(C)c2c[nH]cn2)c1C (stereo unspecified) [Medetomidine HCl],17 ± 5.2
11,O=C1CC[C@@]2(O)[C@H]3Cc4ccc(O)c5c4[C@@]2(CCN3CC2CC2)[C@H]1O5 [Naltrexone HCl],10 ± 1.7

# — the supplement of paper PMC11018630
